Results on eight compounds are retold here after PubChem BioAssay (Tox21).

Experiment [1] in a line: Nuclear factor erythroid 2-related factor 2/antioxidant responsive element (Nrf2/ARE) small molecule agonists: qHTS cell viability counter screen in human keratinocytes (AID 1919968; active means well fitted curve in the direction sought with a large enough effect in the repeat runs; an effect the other way counts as inactive or inconclusive; further: nearly all actives have a fitted effect of over 55% in size; further: potency means the concentration at half of the fitted maximal effect). An outline of the steps: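 HaCaT ARE reporter line, 1,500 cells/well; 5 h settle, 37 C/5% CO2; cpd in DMSO pinned; 23 h exposure; CellTiter-Fluor, 1 h; fluorescence.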
(In general: qHTS replaces the single test concentration by a dilution series.)

Experiment [2] in a line: Nuclear factor erythroid 2-related factor 2/antioxidant responsive element (Nrf2/ARE) small molecule agonists: luciferase reporter gene qHTS assay in human keratinocytes (AID 1919969). Further: nearly all actives have a fitted effect of over 35% in size. In general terms: In a reporter assay the amount or activity of a reporter protein is the signal.
For experiment [3], the target named is Gonadotropin-releasing hormone receptor (Homo sapiens) (UniProt P30968). Put plainly: Human gonadotropin-releasing hormone receptor (GnRHR) small molecule agonists, calcium flux assay in GnRHR-HEK293 cells (AID 1920063). Further: nearly all actives have a fitted effect of over 35% in size. Put shortly:
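GnRHR-HEK293, 1500 cells/well, 18 h 37 C/5% CO2; Ca dye 1 h 37 C; cpd pinned (DMSO), agonist mode; kinetic FL 480/540, 3 min, 1 s reads; 15 conc, n=3.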
In general terms: Calcium assays in cells follow changes in intracellular calcium, usually with a dye or a luminescent sensor.

Experiment [4] concerns the target KiSS-1 receptor (Homo sapiens) (UniProt Q969F8). Put plainly: Human kisspeptin (KISS1R) small molecule agonists, calcium flux assay in KISS1R-HEK293 cells (AID 1920064; active means well fitted curve in the direction sought with a large enough effect in the repeat runs; an effect the other way counts as inactive or inconclusive). An outline of the steps:
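Stable human KISS1R HEK293 line; 18 h plating, 37 C/5% CO2; calcium dye 1 h 37 C; compound pin transfer; kinetic fluorescence Ex/Em 480/540, 3 min.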

Experiment [5] can be described thus: G protein-coupled receptor (GPCR) small molecule agonists, calcium flux assay: HEK293 wild type cell line counter screen (AID 1920065). Put shortly: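 Kinetic fluorescence at Ex/Em 480/540, recorded every second over 3 min, served as the read-out after compound addition. Each compound was tested at 15 concentrations in triplicate on cells pre-loaded with calcium dye for 1 h.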

The nature of experiment [6]: p53 small molecule agonists, cell-based qHTS assay with human liver microsomes: qHTS cell viability counter screen (AID 1963579). Further: nearly all actives have a fitted effect of over 45% in size. Further: potency means the concentration at half of the fitted maximal effect. Put shortly:
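Metabolically activated exposure: compounds, human liver microsomes and NADPH (0.5 mg/mL final apiece) were added to p53RE-bla cells seeded 5 h earlier, left 16 h at 37 C, and then assessed for viability by CellTiter-Glo luminescence.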

A short description of experiment [7]: p53 small molecule agonists, cell-based qHTS assay with rat liver microsomes: qHTS cell viability counter screen (AID 1963580). Further: nearly all actives have a fitted effect of over 45% in size. An outline of the steps: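 Viability is assessed in parallel with the p53 reporter read: HCT-116 p53RE-bla cells receive compounds plus rat microsomes and NADPH (0.5 mg/mL final apiece), incubate 16 h at 37 C, and then CellTiter-Glo luminescence is recorded.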

Experiment [8] addresses 5-hydroxytryptamine receptor 2A (Homo sapiens) (UniProt P28223). Put plainly: 5-hydroxytryptamine receptor 2A (HTR2A) small molecule antagonists, cell-based qHTS assay (AID 1963586). Further: nearly all actives have a fitted effect of over 45% in size. Further: potency means the concentration at half of the fitted maximal effect. An outline of the steps: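 Antagonist-mode intracellular calcium assay: DOI (4 nM) added after 5 min compound pre-incubation at room temperature to dye-loaded HTR2A-CHO cells. Fluorescence followed for 3 min, sampled every second.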

Experiment [9] addresses Muscarinic acetylcholine receptor M1 (Homo sapiens) (UniProt P11229). The experiment is described as follows: Cholinergic receptor muscarinic 1 (CHRM1) small molecule antagonists, cell-based qHTS assay (AID 1963588). Further: nearly all actives have a fitted effect of over 40% in size. An outline of the steps: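 CHRM1-CHO calcium-flux assay, antagonist mode. Cells were seeded 18 h, dye-loaded 1 h at 37 C and given compound for 5 min at RT, then acetylcholine was added at 50nM. FDSS fluorescence was read 3 min; 15 concentrations, three runs.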

For experiment [10] the target is unchanged. Put plainly: Cholinergic receptor muscarinic 1 (CHRM1) small molecule agonists, cell-based qHTS assay (AID 1963589). Further: nearly all actives have a fitted effect of over 35% in size. Put shortly:
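Human M1 in stable CHO line; 18 h plating, 1 h dye load 37 C; cpd added (agonist mode); Ca2+ fluorescence kinetic read, 1 s intervals; 15 conc, 3 runs.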

For experiment [11], the target named is Beta-2 adrenergic receptor (Homo sapiens) (UniProt P07550). The experiment is described as follows: Adrenergic beta2 receptor (ADRB2) small molecule antagonists, cell-based qHTS assay (AID 1963592). Further: series mostly up to about 92 µM; nearly all actives have a fitted effect of over 50% in size. An outline of the steps:
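Cells (CHO, stable ADRB2 overexpression) incubated 18-20hr at 37C; compounds added from DMSO; agonist mix (1nM isoproterenol, 100uM IBMX, 25uM Ro-20-1724) added; 0.5hr RT; d2-cAMP and anti-cAMP-cryptate added; 1hr RT; 665/615 nm read.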

The target of experiment [12] is D(2) dopamine receptor (Homo sapiens) (UniProt P14416). The experiment is described as follows: Dopamine D2 receptor (DRD2) small molecule agonists, cell-based qHTS assay (AID 1963594). Further: nearly all actives have a fitted effect of over 35% in size. An outline of the steps:
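HEK293 cells stably expressing human DRD2, pre-treated with PDE inhibitor Ro20-1724 (0.1 mM final) and compound 10 min at room temperature, then stimulated with NKH477 (200nM […]) for 30 min. cAMP read by HTRF (665/620 nm).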

A short description of experiment [13]: p53 small molecule agonists, cell-based qHTS assay: qHTS cell viability counter screen (AID 1963581). Further: nearly all actives have a fitted effect of over 45% in size. Put shortly: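 HCT-116 p53RE-bla cells, 4,000/well, plated 5 h before compound pin transfer; 16 h at 37 C; bla substrate 2 h RT; then CellTiter-Glo, 30 min RT, luminescence.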
Experiment [14] addresses 5-hydroxytryptamine receptor 2A (Homo sapiens) (UniProt P28223). Put plainly: 5-hydroxytryptamine receptor 2A (HTR2A) small molecule agonists, cell-based qHTS assay (AID 1963587). Further: nearly all actives have a fitted effect of over 30% in size. Further: potency means the concentration at half of the fitted maximal effect. An outline of the steps: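 CHO cells stably expressing human HTR2A, plated 18 h, loaded with calcium dye 1 h at 37 C. Agonist mode: compounds added and intracellular calcium fluorescence recorded kinetically for 2 min at 1 sec intervals.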

The nature of experiment [15]: cAMP Responsive Elements (CRE) small molecule agonists, cell-based qHTS assay (AID 1963590). An outline of the steps: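 HEK 293T CRE-bla, 2,000 cells/well, 18 h preincubation 37 C/5% CO2; cpds (DMSO) pinned, 3 h; LiveBLAzer B/G FRET substrate, 2 h RT.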
Experiment [16] in a line: cAMP Responsive Elements (CRE) small molecule antagonists, cell-based qHTS assay (AID 1963591; active means well fitted inhibition curve with a large enough effect in the signal ratio in the repeat runs, not every such curve was filed as active; the % refers to the signal ratio). An outline of the steps:
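Beta-lactamase reporter read by FRET substrate (LiveBLAzer B/G) after 2 h at room temperature. CRE-bla HEK293T cells had received compound plus 0.25 uM (final) NKH477 for 3 h at 37 °C.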

For experiment [17], the target named is Beta-2 adrenergic receptor (Homo sapiens) (UniProt P07550). The experiment is described as follows: Adrenergic beta2 receptor (ADRB2) small molecule agonists, cell-based qHTS assay (AID 1963593).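 Further: CHO cells stably overexpressing human ADRB2.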 Put shortly:
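CHO cells stably over-expressing ADRB2 were plated overnight at 37C, then dosed with compounds plus a stimulation mix containing 100uM IBMX and 25uM Ro-20-1724 for 0.5hr at room temperature. cAMP was measured by HTRF competition, 1hr.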

The target in experiment [18] is D(2) dopamine receptor (Homo sapiens) (UniProt P14416). Put plainly: Dopamine D2 receptor (DRD2) small molecule antagonists, cell-based qHTS assay (AID 1963595; active means well fitted inhibition curve with a large enough effect in the signal ratio in the repeat runs, with a control signal flat; the % refers to the signal ratio; further: potency means the concentration at half of the fitted maximal effect). Put shortly:
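HTRF cAMP read-out at 665 and 620 nm emission (340 nm excitation). Antagonist mode: compounds were tested against 12 nM quinpirole in DRD2-HEK293 cells, with 200 nM NKH477 raising cAMP and 0.1 mM Ro20-1724 blocking its breakdown.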

Unmarked numbers belong to inactive results. Inconclusive results are not listed. Active and inactive are the calls of the source. Unless noted, the call rests on the fitted dose curve.

Sequence of Beta-2 adrenergic receptor (Homo sapiens) (P07550 whole entry, looked up): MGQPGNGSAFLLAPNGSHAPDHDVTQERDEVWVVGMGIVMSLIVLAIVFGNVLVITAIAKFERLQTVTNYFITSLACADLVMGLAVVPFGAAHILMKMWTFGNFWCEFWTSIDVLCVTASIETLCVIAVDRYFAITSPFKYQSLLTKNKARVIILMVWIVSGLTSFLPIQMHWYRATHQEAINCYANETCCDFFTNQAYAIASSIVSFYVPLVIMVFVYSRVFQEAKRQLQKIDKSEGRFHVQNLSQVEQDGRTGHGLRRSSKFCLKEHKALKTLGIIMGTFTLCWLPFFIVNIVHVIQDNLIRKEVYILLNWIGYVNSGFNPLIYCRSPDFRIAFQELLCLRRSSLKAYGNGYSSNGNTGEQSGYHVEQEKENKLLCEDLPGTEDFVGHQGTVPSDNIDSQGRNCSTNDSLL
Sequence of 5-hydroxytryptamine receptor 2A (Homo sapiens) (P28223 whole entry, looked up): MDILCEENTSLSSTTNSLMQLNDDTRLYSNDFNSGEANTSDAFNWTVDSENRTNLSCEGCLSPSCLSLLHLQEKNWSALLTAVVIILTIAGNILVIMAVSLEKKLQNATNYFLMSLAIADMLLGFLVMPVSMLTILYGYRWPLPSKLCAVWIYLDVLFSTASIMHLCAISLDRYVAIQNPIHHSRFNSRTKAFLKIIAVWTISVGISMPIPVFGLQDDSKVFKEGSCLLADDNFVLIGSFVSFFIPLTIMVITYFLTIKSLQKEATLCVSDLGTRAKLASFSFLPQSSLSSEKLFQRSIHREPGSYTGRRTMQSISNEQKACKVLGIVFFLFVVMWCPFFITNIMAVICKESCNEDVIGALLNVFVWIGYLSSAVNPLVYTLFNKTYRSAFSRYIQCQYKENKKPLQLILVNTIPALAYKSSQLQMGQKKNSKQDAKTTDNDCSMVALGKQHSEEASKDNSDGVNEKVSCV
Sequence of Gonadotropin-releasing hormone receptor (Homo sapiens) (P30968 whole entry, looked up): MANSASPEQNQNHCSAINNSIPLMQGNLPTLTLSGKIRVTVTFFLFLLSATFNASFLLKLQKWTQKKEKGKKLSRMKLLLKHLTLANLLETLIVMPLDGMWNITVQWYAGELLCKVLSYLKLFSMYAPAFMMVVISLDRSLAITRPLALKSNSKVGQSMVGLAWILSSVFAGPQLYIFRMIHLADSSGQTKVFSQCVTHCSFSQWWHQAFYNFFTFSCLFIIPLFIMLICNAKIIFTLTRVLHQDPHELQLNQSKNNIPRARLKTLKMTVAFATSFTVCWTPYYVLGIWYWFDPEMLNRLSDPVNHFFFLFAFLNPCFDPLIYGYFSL
Sequence of KiSS-1 receptor (Homo sapiens) (Q969F8 whole entry, looked up): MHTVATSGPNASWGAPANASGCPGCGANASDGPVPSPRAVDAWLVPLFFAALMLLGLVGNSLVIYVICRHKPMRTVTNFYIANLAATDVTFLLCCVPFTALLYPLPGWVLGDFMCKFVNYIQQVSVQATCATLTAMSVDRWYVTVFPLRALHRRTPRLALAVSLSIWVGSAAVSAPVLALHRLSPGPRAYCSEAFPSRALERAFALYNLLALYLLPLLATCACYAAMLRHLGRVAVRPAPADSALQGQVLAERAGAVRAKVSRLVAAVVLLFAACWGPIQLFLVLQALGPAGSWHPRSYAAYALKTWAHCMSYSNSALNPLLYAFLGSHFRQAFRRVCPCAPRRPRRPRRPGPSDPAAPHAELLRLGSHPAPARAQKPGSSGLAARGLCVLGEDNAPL
Sequence of D(2) dopamine receptor (Homo sapiens) (P14416 whole entry, looked up): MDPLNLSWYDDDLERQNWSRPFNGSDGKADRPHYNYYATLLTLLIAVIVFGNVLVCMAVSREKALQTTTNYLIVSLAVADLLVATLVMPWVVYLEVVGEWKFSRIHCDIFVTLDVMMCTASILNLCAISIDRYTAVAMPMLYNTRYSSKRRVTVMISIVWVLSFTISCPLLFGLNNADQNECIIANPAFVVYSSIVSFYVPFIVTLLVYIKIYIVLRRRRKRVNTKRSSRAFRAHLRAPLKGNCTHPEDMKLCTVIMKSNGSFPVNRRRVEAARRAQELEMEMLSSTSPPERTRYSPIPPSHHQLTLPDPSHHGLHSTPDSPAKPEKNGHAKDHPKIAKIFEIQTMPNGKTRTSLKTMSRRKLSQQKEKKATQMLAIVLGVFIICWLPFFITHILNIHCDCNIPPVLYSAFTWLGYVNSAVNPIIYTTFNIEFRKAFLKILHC
Sequence of Muscarinic acetylcholine receptor M1 (Homo sapiens) (P11229 whole entry, looked up): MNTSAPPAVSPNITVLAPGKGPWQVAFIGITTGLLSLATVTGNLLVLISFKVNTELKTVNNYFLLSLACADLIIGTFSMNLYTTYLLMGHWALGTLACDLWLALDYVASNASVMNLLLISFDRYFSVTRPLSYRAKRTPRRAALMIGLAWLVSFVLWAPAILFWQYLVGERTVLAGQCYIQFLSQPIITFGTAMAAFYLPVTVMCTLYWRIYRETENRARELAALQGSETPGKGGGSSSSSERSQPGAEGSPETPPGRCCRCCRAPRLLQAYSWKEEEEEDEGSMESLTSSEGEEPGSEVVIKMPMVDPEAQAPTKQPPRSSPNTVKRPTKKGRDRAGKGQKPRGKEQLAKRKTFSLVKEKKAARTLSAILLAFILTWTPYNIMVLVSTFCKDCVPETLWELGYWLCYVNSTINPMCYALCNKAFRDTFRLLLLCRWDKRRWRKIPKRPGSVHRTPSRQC

Take `CC(=O)Oc1cccc2c1C(=O)c1c(OC(C)=O)cc(C(=O)O)cc1C2=O`: the Potency entry in experiment [1], in experiment [2], in experiment [3], in [4], in experiment [5] and in experiment [6] was “inactive” throughout. The Potency entry in experiment [7], in experiment [8], in experiment [9], in [10], in experiment [11] and in [12] was “inactive” each time.

For `CCN(CCC#N)c1ccccc1`, the Potency result in [1], in experiment [2], in experiment [3], in experiment [4], in experiment [5] and in experiment [6] was “inactive” throughout. The Potency entry in experiment [13], in experiment [8], in experiment [14], in experiment [9], in [10] and in experiment [15] was “inactive” throughout. The Potency entry in experiment [16], in [11], in [17], in experiment [12] and in experiment [18] was “inactive” in each case.

In the case of `C=C(C)C1CC=C(C)C(=O)C1` (centres undefined), the Potency result in experiment [1], in experiment [2], in experiment [3], in [4], in [5] and in experiment [13] was “inactive” in each case. For the same compound, the Potency result in experiment [8], in experiment [14], in experiment [9], in experiment [10], in experiment [15] and in [16] was “inactive” in each case. Further, the Potency entry in experiment [11], in experiment [17], in [12] and in experiment [18] was “inactive” in each case. Also, the Potency in experiment [6] is 32.2 µM (active).

Turning to `O=Cc1ccccc1S(=O)(=O)O`, the Potency result in [1], in experiment [2], in experiment [3], in experiment [4], in experiment [5] and in experiment [6] was “inactive” throughout. The Potency result in experiment [13], in experiment [8], in [14], in experiment [9], in experiment [10] and in [15] was “inactive” each time. In addition, the Potency result in experiment [16], in experiment [11], in experiment [17], in experiment [12] and in [18] was “inactive” throughout.

For the compound `CCO[Si](CCCSSSSCCC[Si](OCC)(OCC)OCC)(OCC)OCC`, the Potency was 61.2 µM (active) in experiment [1] and 49 µM (active) in experiment [14]. Also, the Potency result in experiment [2], in [3], in experiment [4], in [5], in experiment [6] and in experiment [13] was “inactive” in each case. The Potency result in [8], in [9], in [11], in experiment [12] and in experiment [18] was “inactive” in each case.

Regarding `CO[C@@]1(NC(=O)Cc2cccs2)C(=O)N2C(C(=O)O)=C(COC(N)=O)CS[C@@H]21`, the Potency entry in experiment [1], in experiment [2], in experiment [3], in [4], in experiment [5] and in experiment [6] was “inactive” each time. Further, the Potency result in experiment [13], in experiment [8], in experiment [14], in experiment [9], in [10] and in [15] was “inactive” throughout. The Potency entry in [16], in experiment [17], in [12] and in experiment [18] was “inactive” each time.

Consider `CCC(=O)c1ccc2c(c1)N(CCCN(C)C)c1ccccc1S2`, for which the Potency entry in experiment [1], in experiment [2], in [3], in experiment [4], in experiment [5] and in experiment [6] was “inactive” in each case. Further, the Potency result in experiment [7], in [10], in experiment [15], in [16], in experiment [11] and in experiment [12] was “inactive” each time. Also, the Potency was 0.13 µM (active) in experiment [8] and 0.531 µM (active) in [18].

For `O=C(O)CC(=O)C(=O)O`, the Potency result in [1], in [2], in experiment [3], in experiment [4], in [5] and in [6] was “inactive” throughout. Also, the Potency entry in experiment [13], in experiment [8], in experiment [10], in experiment [15], in experiment [16] and in [11] was “inactive” in each case. Moreover, the Potency entry in [18] was “inactive”.
